These results are taken from ChEMBL document CHEMBL2218924, “A broad activity screen in support of a chemogenomic map for kinase signalling research and drug discovery” (Biochem J, 2013).

Experiment [1] addresses T1, Muscle, skeletal receptor tyrosine-protein kinase (Homo sapiens) (UniProt O15146).
T1 sequence (whole entry): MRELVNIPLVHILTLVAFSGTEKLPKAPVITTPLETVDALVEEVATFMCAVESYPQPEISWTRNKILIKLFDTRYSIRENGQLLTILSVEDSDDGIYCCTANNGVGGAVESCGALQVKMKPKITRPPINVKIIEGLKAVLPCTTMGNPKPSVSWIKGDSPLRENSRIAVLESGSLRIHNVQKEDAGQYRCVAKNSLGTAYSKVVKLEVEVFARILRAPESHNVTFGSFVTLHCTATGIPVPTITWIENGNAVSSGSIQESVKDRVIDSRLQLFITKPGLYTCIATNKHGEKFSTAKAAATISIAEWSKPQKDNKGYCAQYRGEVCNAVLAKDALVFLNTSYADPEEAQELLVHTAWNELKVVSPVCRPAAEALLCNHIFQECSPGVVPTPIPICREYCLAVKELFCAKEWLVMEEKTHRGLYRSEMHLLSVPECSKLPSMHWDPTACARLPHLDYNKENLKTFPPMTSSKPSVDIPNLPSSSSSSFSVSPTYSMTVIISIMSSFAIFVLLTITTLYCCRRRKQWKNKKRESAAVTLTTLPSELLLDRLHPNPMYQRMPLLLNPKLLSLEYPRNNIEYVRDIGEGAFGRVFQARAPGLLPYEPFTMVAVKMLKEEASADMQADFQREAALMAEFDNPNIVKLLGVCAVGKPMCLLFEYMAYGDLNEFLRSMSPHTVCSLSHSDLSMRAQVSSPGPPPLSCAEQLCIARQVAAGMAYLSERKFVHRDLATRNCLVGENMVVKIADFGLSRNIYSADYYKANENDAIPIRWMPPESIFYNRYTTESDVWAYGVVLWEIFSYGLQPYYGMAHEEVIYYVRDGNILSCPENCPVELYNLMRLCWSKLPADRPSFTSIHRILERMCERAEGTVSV
The note with it: at 1 µM.

Experiment [2] deals with T1, Muscle, skeletal receptor tyrosine-protein kinase (Homo sapiens). The note with it: at 10 µM.
For experiment [3], the target named is T2, Serine/threonine-protein kinase Nek11 (Homo sapiens) (UniProt Q8NG66).
T2 sequence (whole entry): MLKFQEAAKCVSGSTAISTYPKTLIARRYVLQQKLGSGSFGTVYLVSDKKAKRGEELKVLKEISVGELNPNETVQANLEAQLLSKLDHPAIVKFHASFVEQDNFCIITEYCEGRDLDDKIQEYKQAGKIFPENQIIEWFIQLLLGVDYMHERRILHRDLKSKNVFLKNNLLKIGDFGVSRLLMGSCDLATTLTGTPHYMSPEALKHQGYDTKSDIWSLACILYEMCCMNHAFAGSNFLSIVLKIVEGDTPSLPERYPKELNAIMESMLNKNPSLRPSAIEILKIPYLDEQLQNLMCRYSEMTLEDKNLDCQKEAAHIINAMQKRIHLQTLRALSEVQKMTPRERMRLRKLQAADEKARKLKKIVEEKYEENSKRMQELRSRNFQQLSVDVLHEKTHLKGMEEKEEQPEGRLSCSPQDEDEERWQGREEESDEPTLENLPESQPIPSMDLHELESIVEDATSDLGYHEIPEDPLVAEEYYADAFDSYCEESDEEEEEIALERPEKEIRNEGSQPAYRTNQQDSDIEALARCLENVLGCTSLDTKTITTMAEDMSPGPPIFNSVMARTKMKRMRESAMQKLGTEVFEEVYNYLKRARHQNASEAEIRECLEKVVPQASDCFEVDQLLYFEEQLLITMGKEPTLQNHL
The following applies: at 1 µM.

Experiment [4] addresses T2, Serine/threonine-protein kinase Nek11 (Homo sapiens). The note with it: at 10 µM.
For experiment [5], the target named is Serine/threonine-protein kinase tousled-like 2 (Homo sapiens) (UniProt Q86UE8). The note with it: at 1 µM.
Serine/threonine-protein kinase tousled-like 2 (Homo sapiens), sequence (Q86UE8 whole entry, looked up): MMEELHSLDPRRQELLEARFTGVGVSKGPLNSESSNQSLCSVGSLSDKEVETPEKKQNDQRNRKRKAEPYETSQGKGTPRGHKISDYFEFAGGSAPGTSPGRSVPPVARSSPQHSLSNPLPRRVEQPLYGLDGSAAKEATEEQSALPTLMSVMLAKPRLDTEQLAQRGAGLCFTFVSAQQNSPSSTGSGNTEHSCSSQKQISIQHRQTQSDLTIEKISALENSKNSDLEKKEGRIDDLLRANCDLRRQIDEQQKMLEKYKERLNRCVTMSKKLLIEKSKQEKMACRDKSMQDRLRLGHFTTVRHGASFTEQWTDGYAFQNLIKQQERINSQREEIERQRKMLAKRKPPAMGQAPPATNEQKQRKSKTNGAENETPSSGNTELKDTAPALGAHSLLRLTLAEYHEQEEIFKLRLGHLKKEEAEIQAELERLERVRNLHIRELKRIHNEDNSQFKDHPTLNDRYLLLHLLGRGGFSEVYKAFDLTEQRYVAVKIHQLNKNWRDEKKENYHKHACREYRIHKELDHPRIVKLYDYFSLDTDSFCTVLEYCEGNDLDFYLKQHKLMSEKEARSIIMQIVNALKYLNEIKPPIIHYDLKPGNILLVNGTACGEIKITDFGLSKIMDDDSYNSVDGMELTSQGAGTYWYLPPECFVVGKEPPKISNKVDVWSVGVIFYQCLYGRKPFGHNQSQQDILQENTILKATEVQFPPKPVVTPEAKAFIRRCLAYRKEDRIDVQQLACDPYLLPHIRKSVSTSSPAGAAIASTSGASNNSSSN
The target is the same in experiment [6]. The note with it: at 10 µM.
Experiment [7] has as its target T3, Serine/threonine-protein kinase Nek2 (Homo sapiens) (UniProt P51955).
T3 sequence (whole entry): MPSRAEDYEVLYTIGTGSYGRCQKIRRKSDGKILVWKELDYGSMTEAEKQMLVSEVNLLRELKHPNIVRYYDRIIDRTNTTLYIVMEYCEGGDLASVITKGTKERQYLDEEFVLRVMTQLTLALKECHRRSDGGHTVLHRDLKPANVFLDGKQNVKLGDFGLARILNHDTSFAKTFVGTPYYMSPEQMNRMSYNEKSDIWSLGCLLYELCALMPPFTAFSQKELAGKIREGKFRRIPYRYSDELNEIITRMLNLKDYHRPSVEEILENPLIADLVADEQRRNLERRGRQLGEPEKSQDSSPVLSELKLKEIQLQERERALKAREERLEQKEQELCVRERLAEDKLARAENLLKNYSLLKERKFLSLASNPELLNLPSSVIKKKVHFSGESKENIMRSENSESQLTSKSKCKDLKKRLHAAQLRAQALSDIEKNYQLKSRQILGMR
The following applies: at 10 µM.

Experiment [8] has as its target T3, Serine/threonine-protein kinase Nek2 (Homo sapiens). The note with it: at 1 µM.
Experiment [9] concerns the target T4, Serine/threonine-protein kinase Nek3 (Homo sapiens) (UniProt P51956).
T4 sequence (whole entry): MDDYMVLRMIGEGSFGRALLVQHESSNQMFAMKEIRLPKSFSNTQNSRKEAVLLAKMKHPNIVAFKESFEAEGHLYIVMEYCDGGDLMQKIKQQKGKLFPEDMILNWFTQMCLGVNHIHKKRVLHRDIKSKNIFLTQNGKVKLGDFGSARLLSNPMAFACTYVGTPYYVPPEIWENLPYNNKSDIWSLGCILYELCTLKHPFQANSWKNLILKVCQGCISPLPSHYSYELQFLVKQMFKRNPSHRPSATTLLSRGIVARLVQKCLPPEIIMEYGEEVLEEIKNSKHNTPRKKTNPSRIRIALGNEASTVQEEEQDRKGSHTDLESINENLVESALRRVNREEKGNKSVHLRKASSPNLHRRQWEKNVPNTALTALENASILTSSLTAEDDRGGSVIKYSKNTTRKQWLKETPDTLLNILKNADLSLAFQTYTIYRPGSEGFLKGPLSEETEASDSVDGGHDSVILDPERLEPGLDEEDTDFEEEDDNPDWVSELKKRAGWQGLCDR
The note with it: at 1 µM.

In experiment [10] the target is T4, Serine/threonine-protein kinase Nek3 (Homo sapiens). The note with it: at 10 µM.

A word on the residual activity: it is the signal under treatment as a percentage of the control signal. On to `O=C1NC(=O)C(c2cn(CCCO)c3ncccc23)=C1c1cnccn1`, for which the residual activity is 81% in experiment [1]; 84% in experiment [2]; 72% in experiment [3]; 82% in experiment [4]; 98% in experiment [5]; 82% in experiment [6].
With `CC(C)(C)c1nc2c3ccc(F)cc3c3c(=O)[nH]ccc3c2[nH]1`, the results for the residual activity in experiment [3], in [4] and in experiment [7] were 98%, 55% and 102%, respectively.
As for `COc1ccc(COc2ccc(Cc3cnc(N)nc3N)cc2OC)cc1`, the residual activity was 110% in [3] and 115% in experiment [4].
Taken in the same sequence, the figures for `Fc1ccc(-c2nc3n(c2-c2ccncc2)CCS3)cc1` were 77% and 83%.
Take `O=C1NC(=O)C(c2c[nH]c3ccccc23)=C1c1c[nH]c2ccccc12`: the residual activity in experiment [2] turned out to be 60%; in experiment [3] it was 63%; in experiment [4], 59%; in experiment [5], 51%; in experiment [6] it was 9%.
For the compound `O=C(Nc1nc2ccccc2n1CCN1CCOCC1)c1cccc([N+](=O)[O-])c1`, the residual activity in [3] is 84%; in experiment [4], 74%; in experiment [8], 75%; in experiment [9] it was 106%; in experiment [10], 85%.
In the case of `CN([C@@H](Cc1ccc(OS(=O)(=O)c2cccc3cnccc23)cc1)C(=O)N1CCN(c2ccccc2)CC1)S(=O)(=O)c1cccc2cnccc12`, the figures for the residual activity in experiment [1], in [9] and in experiment [10] were 115%, 99% and 99%, respectively.
In the case of `COc1cc2c(cc1OC)-c1n[nH]c(Nc3cccc(F)c3)c1C2`, the residual activity in experiment [8] is 82%; in [7] it was 80%; in [9] it was 114%; in experiment [10] it was 100%.
Consider `Nc1ncnc2[nH]nc(Nc3ccc(F)cc3)c12`, for which the residual activity is 76% in experiment [2]; 57% in [3]; 42% in [4]; 82% in experiment [9]; 81% in [10]; 105% in experiment [5].
